The target in the assay is Aldehyde dehydrogenase 1A1 (Homo sapiens) (UniProt P00352). Briefly: Inhibitors of Aldehyde Dehydrogenase 1 (ALDH1A1): Followup Confirmation and Counterscreen. The note with it: purified ALDH1A1, NADH fluorescence, propionaldehyde/NAD+. An excerpt: Aldehyde dehydrogenase 1 (ALDH1A1) catalyzes the NAD+ dependent oxidation of a variety of endogenous and exogenous aldehydes to the corresponding carboxylic acids. The enzyme is the critical step in the metabolic activation of retinoic acid, which plays essential roles as nuclear receptor ligand. […] See [1] through for more information on ALDH1A1. Inhibition of ALDH1A1 activity was screened by utilizing propionaldehyde as an electron donor and NAD+ as an electron acceptor/cofactor. An increase in the fluorescence intensity due to conversion of NAD+ to NADH was used to measure the enzyme activity. See [5] for screening methodology used. References: [1] Manzer R, Qamar L, Estey T, Pappa A, Petersen DR, Vasiliou V. Molecular cloning and baculovirus expression of the rabbit corneal aldehyde dehydrogenase (ALDH1A1) cDNA. DNA Cell Biol. 2003 May;22(5):329-38. […] Quantitative high-throughput screening: a titration-based approach that efficiently identifies biological activities in large chemical libraries. […]
Buffer: 100 mM Hepes pH 7.5, 0.01% Tween 20. […] The plates were immediately transferred to and read twice on ViewLux High-throughput CCD imager (Perkin-Elmer) 20 minutes apart using 360 nm excitation and 450 nm emission fluorescence protocol. The fluorescence intensity difference between the second and the first time points was used to compute reaction progress.

The structures appear in SMILES notation. This is one part of the list. Activity calls are given as the source filed them. Calls come from the whole dose curve.

Chain of Aldehyde dehydrogenase 1A1 (Homo sapiens) (P00352 whole entry, looked up): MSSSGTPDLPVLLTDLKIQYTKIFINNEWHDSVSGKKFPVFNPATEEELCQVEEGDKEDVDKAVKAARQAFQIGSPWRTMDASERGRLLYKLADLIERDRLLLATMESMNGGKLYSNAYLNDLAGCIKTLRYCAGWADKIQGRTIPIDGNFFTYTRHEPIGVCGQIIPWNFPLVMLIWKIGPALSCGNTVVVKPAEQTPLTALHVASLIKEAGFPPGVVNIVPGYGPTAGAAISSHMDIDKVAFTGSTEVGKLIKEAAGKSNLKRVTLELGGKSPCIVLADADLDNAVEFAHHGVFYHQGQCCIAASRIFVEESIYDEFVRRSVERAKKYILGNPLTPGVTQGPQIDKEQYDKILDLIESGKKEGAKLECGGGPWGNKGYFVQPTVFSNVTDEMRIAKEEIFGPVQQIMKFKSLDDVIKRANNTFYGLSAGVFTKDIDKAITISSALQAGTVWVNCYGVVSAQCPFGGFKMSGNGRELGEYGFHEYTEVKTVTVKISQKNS

For the compound `C[C@]12CC[C@@H]3C(=CCc4cc(O)ccc43)[C@@H]1CCC2=O`, the Potency was 501 nM (active).

(Values after PubChem BioAssay AID493210 (National Center for Advancing Translational Sciences (NCATS), 2011).)
